Test results from PubChem BioAssay.
Active and inactive are the calls of the source.

Columns and labels:
Albumin (Bos taurus) = Albumin (Bos taurus) (UniProt P02769); assay: compounds binding labelled BSA control protein – biochemical, small-molecule microarray, Alexa647 label, 635/667 nm fluorescence, artefact control for SMM control protein annotation, profiling panel (AID 1118); details: BSA-A647 binding, fluorescence 635 nm, higher = more signal;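 also: score merges 667 nm emission intensity and signal-to-noise per printed compound spot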
[1] = probe aXIP binding to arrayed compounds – biochemical, NeuroSMM set, 635/667 nm fluorescence, primary screen (AID 1119); details: small-molecule microarray, higher = more signal, called active from +8 up or from −8 down;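 also: probe is the protein aXip251-270 applied at 1 µg/mL to compound-printed slides; binding of probe to printed compounds measured as 667 nm fluorescence plus signal to noise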
[2] = probe aNOTCH3 binding on compound microarray – biochemical, small-molecule microarray, 635/667 nm fluorescence, primary screen (AID 1120); details: higher = more signal;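 also: probe is a biotin-tagged antibody raised against NOTCH3 rather than NOTCH3 protein; score merges spot fluorescence near 667 nm with spot signal to noise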
[3] = probe aNOTCH2 binding on compound microarray – biochemical, small-molecule microarray, 635/667 nm fluorescence, primary screen (AID 1121); details: higher = more signal;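 also: score merges feature fluorescence read at 667 nm with its signal to noise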
[4] = target: Carbonic anhydrase 2 (Homo sapiens) (UniProt P00918); assay: compounds binding carbonic anhydrase 2 – biochemical, small-molecule microarray, Alexa647-labelled CAII, profiling panel (AID 1122); details: CAII-A647 binding fluorescence, higher = more signal
[5] = COS7 lysate on small-molecule microarray, probe aHis, 635 nm (AID 1123); details: COS7 cell lysate, fluorescence, higher = more signal;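 also: z-score combines 667nm fluorescence intensity with signal-to-noise per printed compound spot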
[6] = probe aLAP1 signal on lysate-treated microarray – cell lysate, small-molecule microarray, COS7 lysate, primary screen (AID 1124); details: probe aLAP1, fluorescence, higher = more signal;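 also: lysate comes from COS7 cells expressing LAP1 and is applied at 0.3 µg/mL; score merges spot fluorescence near 667 nm with signal-to-noise over triplicate slides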
Sam68 (KHDRBS1) = assay: compounds binding KHDRBS1 protein – biochemical, small-molecule microarray, 635 nm fluorescence, primary screen (AID 1125); details: higher = more signal;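 also: score merges 667 nm channel intensity with signal to noise over triplicate slides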
[7] = system: Chordin-like protein 2 (CHRDL2); assay: compounds binding chordin-like 2 – biochemical, small-molecule microarray, 635 nm fluorescence, primary screen (AID 1126); details: fluorescence 635 nm, higher = more signal;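 also: printed compound slides probed with Chrdl2 protein at 4 µg/mL for 1 h at 4 C; score merges 667 nm emission intensity with signal to noise over three replicate slides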
[8] = target: Concanavalin-A (Canavalia ensiformis) (UniProt P02866); assay: compounds binding concanavalin A lectin – biochemical, small-molecule microarray, Alexa647 label, 635 nm, artefact control for SMM control protein annotation, primary screen (AID 1127); details: ConA-A647 binding fluorescence, higher = more signal;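 also: z combines 667 nm emission intensity with signal-to-noise across three replicate slides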
[9] = compounds binding Alexa647 anti-His antibody – biochemical, small-molecule microarray, 635 nm fluorescence, artefact control for SMM control protein annotation, primary screen (AID 1128); details: higher = more signal;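 also: score merges feature fluorescence with signal-to-noise for each printed compound spot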
[10] = system: Human papillomavirus type 1a E7 protein (residues 1-88); assay: HPV1a E7 small-molecule binders, primary screen, biochemical, small-molecule microarray, residues 1-88, 635 nm (AID 1129); details: small-molecule microarray binding, fluorescence 635 nm; higher = more signal
[11] = target: Focal adhesion kinase 1 (Homo sapiens) (UniProt Q05397); assay: PTK2 protein binding on printed compound slides – biochemical, small-molecule microarray, 635/667 nm fluorescence, BSA, DTT, primary screen (AID 1130); details: 635 nm fluorescence, higher = more signal;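 also: composite of spot emission at 667 nm and signal to noise over triplicate slides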
[12] = system: Fibrinogen (Alexa647-labelled); assay: Alexa647-fibrinogen binding to printed small molecules – biochemical, small-molecule microarray, 635/667 nm fluorescence, artefact control for SMM control-protein annotation, profiling panel (AID 1131); details: fibrinogen-A647 binding fluorescence, higher = more signal;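 also: z-score merges 667 nm fluorescence with per-spot signal-to-noise over triplicate slides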
[13] = target: Follistatin (Homo sapiens) (UniProt P19883); assay: FST protein binding to printed compounds – biochemical, small-molecule microarray, 635/667 nm fluorescence, primary screen (AID 1132); details: 635 nm fluorescence, higher = more signal
[14] = target: Fibroblast growth factor 2 (Homo sapiens) (UniProt P09038); assay: basic fibroblast growth factor binding to printed compounds – biochemical, small-molecule microarray, 635/667 nm fluorescence, primary screen (AID 1133); details: FGF2, fluorescence 635/667, higher = more signal
[15] = JC-1 mitochondrial potential readout, lung cancer cells – cell-based, A549, JC-1 fluorescence, basal, 24 h, 100 nL, profiling panel (AID 1138); details: higher = more signal;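 also: A549 lung adenocarcinoma cells under basal conditions with no added stimulus; test concentration not given here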
Lefty1 = Lefty1 protein binding to printed compounds – biochemical, small-molecule microarray, 635/667 nm fluorescence, primary screen (AID 1139); details: fluorescence 635/667, higher = more signal
[16] = system: wheat germ agglutinin (Triticum aestivum), Alexa647-labelled; assay: Alexa647-WGA lectin binding to printed small molecules – biochemical, small-molecule microarray, 635/667 nm fluorescence, artefact control for SMM control-protein annotation, profiling panel (AID 1140); details: WGA-A647 binding, 635 nm fluorescence, higher = more signal;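 also: score merges 667 nm feature emission with signal to noise over triplicate slides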
[17] = target: Luciferin 4-monooxygenase (Photinus pyralis) (UniProt P08659); assay: inhibition of purified Photinus pyralis luciferase – biochemical, luminescence, purified enzyme, 2006 set, primary screen (AID 1141); details: purified firefly luciferase, SteadyGlo luminescence, 30 min; higher = more signal, called active from +8 up or from −8 down;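 also: cell-free assay with purified firefly luciferase at 100 ng per well in PBS; test concentration not given here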
Sequence of Luciferin 4-monooxygenase (Photinus pyralis) (P08659 whole entry, looked up): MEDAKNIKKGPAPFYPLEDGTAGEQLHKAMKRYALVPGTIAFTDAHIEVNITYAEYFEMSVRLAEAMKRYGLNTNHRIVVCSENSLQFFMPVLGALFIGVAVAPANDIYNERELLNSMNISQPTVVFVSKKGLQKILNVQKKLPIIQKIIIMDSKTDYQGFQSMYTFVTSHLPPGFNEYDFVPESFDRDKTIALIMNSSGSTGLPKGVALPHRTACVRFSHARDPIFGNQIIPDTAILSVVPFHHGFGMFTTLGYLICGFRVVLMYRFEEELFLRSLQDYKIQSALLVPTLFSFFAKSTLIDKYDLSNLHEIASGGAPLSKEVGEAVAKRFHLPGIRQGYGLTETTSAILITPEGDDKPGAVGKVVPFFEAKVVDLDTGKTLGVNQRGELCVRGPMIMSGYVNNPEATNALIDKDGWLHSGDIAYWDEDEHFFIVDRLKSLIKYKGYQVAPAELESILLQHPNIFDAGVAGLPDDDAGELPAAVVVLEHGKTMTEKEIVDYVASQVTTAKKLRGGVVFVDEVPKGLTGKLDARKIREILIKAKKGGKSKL

Sequence of Follistatin (Homo sapiens) (P19883 whole entry, looked up): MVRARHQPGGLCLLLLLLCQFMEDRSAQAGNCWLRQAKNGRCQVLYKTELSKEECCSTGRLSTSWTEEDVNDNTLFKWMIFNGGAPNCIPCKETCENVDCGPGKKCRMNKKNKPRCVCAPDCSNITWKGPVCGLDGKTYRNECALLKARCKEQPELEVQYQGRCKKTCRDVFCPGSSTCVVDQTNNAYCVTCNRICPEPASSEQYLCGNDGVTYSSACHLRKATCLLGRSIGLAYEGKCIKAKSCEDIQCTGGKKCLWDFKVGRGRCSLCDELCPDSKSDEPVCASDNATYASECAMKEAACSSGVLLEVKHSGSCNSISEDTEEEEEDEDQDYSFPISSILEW
Sequence of Focal adhesion kinase 1 (Homo sapiens) (Q05397 whole entry, looked up): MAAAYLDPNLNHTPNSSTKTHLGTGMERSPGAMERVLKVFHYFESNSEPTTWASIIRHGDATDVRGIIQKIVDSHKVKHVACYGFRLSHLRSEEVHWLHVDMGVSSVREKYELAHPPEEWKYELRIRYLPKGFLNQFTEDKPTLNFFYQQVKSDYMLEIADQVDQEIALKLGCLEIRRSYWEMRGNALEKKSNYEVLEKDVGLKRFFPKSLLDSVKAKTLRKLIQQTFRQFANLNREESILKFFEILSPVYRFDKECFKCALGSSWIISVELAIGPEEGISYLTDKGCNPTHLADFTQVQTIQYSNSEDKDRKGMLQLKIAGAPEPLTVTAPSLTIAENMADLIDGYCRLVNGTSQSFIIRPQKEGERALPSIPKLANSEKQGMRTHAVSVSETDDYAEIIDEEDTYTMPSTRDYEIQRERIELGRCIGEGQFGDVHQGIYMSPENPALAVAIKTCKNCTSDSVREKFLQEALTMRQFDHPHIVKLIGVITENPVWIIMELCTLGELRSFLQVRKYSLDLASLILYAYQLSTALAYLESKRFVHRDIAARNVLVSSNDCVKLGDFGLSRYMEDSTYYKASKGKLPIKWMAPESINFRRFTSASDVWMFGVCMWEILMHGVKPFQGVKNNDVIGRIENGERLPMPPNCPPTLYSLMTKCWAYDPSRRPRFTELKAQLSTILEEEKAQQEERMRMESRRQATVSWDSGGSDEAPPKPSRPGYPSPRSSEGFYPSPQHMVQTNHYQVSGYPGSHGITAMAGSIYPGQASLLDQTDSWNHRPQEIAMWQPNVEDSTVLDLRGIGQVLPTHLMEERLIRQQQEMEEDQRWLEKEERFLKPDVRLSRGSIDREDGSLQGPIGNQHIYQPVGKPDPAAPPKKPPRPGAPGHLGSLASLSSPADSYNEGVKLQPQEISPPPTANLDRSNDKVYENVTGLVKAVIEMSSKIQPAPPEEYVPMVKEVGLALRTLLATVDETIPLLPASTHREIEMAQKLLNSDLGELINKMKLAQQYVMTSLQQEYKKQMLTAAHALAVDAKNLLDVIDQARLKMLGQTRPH
Sequence of Albumin (Bos taurus) (P02769 whole entry, looked up): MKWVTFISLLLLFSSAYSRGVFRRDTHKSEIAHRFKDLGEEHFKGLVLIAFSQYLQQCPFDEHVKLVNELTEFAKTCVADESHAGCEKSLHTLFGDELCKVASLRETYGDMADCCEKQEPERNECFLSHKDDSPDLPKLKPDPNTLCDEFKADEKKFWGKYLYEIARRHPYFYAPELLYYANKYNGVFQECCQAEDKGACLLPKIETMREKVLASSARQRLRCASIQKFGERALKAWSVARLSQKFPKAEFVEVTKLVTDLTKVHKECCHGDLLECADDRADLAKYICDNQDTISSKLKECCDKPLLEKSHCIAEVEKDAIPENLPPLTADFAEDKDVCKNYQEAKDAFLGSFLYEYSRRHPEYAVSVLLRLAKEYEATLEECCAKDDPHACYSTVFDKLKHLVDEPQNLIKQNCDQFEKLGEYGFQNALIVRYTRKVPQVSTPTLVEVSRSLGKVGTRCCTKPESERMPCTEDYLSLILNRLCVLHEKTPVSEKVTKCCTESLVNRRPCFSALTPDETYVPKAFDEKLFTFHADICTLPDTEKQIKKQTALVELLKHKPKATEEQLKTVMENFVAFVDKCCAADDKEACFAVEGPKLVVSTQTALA
Sequence of Concanavalin-A (Canavalia ensiformis) (P02866 whole entry, looked up): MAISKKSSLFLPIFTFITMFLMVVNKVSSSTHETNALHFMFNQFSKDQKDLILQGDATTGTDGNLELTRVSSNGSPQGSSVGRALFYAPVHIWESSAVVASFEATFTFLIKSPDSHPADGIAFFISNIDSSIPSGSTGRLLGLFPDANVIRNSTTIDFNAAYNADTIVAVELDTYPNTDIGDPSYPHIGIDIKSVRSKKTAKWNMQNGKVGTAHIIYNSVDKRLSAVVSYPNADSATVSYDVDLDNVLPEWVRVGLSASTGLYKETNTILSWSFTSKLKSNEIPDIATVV
Sequence of Fibroblast growth factor 2 (Homo sapiens) (P09038 whole entry, looked up): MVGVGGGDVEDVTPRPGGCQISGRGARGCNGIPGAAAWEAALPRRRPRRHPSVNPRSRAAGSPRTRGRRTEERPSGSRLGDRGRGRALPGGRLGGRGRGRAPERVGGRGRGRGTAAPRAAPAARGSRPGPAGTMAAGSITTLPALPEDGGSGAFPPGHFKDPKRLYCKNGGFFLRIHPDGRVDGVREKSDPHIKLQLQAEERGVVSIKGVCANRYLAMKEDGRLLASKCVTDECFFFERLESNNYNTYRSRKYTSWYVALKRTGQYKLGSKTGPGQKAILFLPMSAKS

Row | SMILES | composite z-score (Albumin (Bos taurus)) | composite Z-score [1] | composite z-score [2] | composite z-score [3] | composite z-score [4] | composite z-score [5] | composite z-score [6] | composite z-score (Sam68 (KHDRBS1)) | composite z-score [7] | composite z-score [8] | composite z-score [9] | composite z-score [10] | composite z-score [11] | composite z-score [12] | composite z-score [13] | composite z-score [14] | z-score [15] | composite z-score (Lefty1) | composite z-score [16] | z-score [17]
1 | C[C@@H]1ON(c2cccc(C(=O)OC(C)(C)C)c2)[C@H](c2ccc(Br)cc2)[C@H]1C(=O)N1C(=O)OC[C@H]1Cc1ccccc1 | 0.0512 | 0.0724 (inactive) | 0.0325 | -0.0454 | 0.133 | 1.2 | 0.261 | 1.21 | 0.52 | 1.09 | 0.556 | 0.77 | 0.306 | 0.937 | 1.21 | 0.735 | 1.63 | 0.766 | 0.106 | -0.68 (inactive)
2 | CS(=O)(=O)CCOC(=O)C1=CC(CCCO)=CC(c2ccc(CN3CCCC3)cc2)N(Cc2cc3c(cc2Br)OCO3)C=C1C(=O)OCCS(C)(=O)=O (stereo not given) | 0.649 | 1.09 (inactive) | 0.165 | -0.0163 | 0.804 | 1.78 | 1.31 | 1.31 | 0.373 | 1.08 | 2.28 | 0.712 | 0.0113 | 0.971 | 0.694 | 0.382 | 3.39 | 0.666 | 0.914 | -1.78 (inactive)
3 | C=CCNC(=O)[C@@H]1[C@H]2C(=O)O[C@H](c3ccccc3)[C@H](c3ccccc3)N2[C@H](c2ccccc2OCCO)[C@@]12C(=O)N(C(=O)OCCOC)c1ccc(C#CCNC(N)=O)cc12 | 0.79 | -0.105 (inactive) | 0.184 | -0.0772 | 0.247 | 1.47 | 0.546 | 1.32 | -0.182 | 0.959 | 1.56 | 1.14 | 0.322 | 0.887 | 0.864 | 0.658 | -0.206 | 0.857 | 0.916 | -0.63 (inactive)
4 | C[C@]1(C(=O)NC2CC2)c2ccccc2C(=O)N(Cc2cc(C(F)(F)F)cc(C(F)(F)F)c2)[C@H]1c1ccc(CO)cc1 | -0.0744 | 0.676 (inactive) | 0.208 | -0.0712 | 0.412 | 1.28 | 0.283 | 1.32 | 0.39 | 0.835 | 1.86 | 1.11 | -0.0326 | 0.657 | 1.31 | 0.998 | 1.73 | 0.539 | 0.772 | -1.07 (inactive)
5 | CCc1oc(CC[C@@H](CO)NC(=O)NCCn2cc(C3(O)CCCCC3)nn2)c(C(=O)OC)c1C(=O)OC | -0.272 | -0.0435 (inactive) | 0.232 | -0.0813 | -0.0227 | 0.376 | 0.731 | 1.18 | 0.915 | 1.11 | 2.48 | 0.687 | -0.353 | 0.685 | 1.28 | 1.13 | -0.0225 | 1.63 | 0.074 | 0.654 (inactive)
6 | CN(C)C(=O)[C@@]1(Cc2ccccc2)N=C(c2ccc(OCCCO)cc2)O[C@H]1c1ccccc1N=[N+]=[N-] | 0.952 | -0.0707 (inactive) | 0.516 | -0.0422 | 0.765 | 2.88 | 0.935 | 1.29 | 0.152 | 1.13 | 2.01 | 1.25 | 0.978 | 1.01 | 1.34 | 0.249 | -0.631 | 0.623 | 0.382 | -6.45 (inactive)
7 | COc1ccc(C(O)C2C=CC3C(=O)NC(=O)C3N2Nc2ccccn2)c2ccccc12 (stereo not given) | 0.304 | 0.224 (inactive) | -0.0431 | -0.101 | 0.879 | 0.452 | -0.14 | -0.328 | 0.485 | 0.495 | 0.516 | -0.609 | -0.106 | 0.0992 | 0.488 | 0.524 | -1.15 | -0.0665 | 0.788 | -1.46 (inactive)
8 | COC(=O)c1c(CC[C@@H](CO)NC(=O)N2CCC[C@H]2Cn2cc(-c3ccccn3)nn2)oc(C(C)=O)c1C(=O)OC | 0.453 | 0.294 (inactive) | -0.118 | -0.171 | 0.428 | 0.043 | 0.274 | 0.882 | -0.394 | 0.419 | 0.0014 | 0.282 | 0.16 | -0.975 | -0.0633 | 0.123 | -0.53 | 0.427 | 0.0776 | 0.793 (inactive)
9 | CN1C2C=C(CCCO)C(C3C(=O)N(C(N)=O)C(=O)C32)C1c1ccc(CN2CCCC2)cc1 (stereo not given) | -1.07 | -0.275 (inactive) | -0.326 | -0.152 | -0.452 | -0.0732 | -0.579 | -1.18 | -0.686 | -0.34 | 0.161 | -0.697 | -0.311 | -0.929 | -0.0168 | 0.0692 | -0.637 | -0.484 | -0.0816 | 0.73 (inactive)
10 | CCOC(=O)C[C@H]1[C@H](OC(=O)c2cc3ccccc3oc2=O)[C@@H](NC(=O)C2CCCCC2)c2cc(OCCCO)ccc2N1C(=O)c1ccccc1 | 0.266 | -0.275 (inactive) | 0.281 | -0.0482 | 0.274 | 0.112 | -0.0802 | 1.04 | 0.438 | 0.282 | 0.127 | 0.942 | 0.711 | 0.799 | 0.786 | 1.48 | -0.353 | 0.558 | 0.667 | -0.196 (inactive)
